An excerpt weighted towards active compounds, which were near 12% of everything screened.
CHX counter – Cycloheximide Counterscreen for Small Molecule Inhibitors of Shiga Toxin; max response, %; cell reporter, cycloheximide protein synthesis inhibition counterscreen; AID 2314, 2010; hit rate 12% among 300,000; in the data active means max response mostly above about 13%, no sharp cut-off; inactive means mostly below about 14%; further: read at 38.3 µM for the half of the compounds with a filed dose
MARV entry inh – qHTS for inhibitors of binding or entry into cells for Marburg Virus | Marburg virus pseudotyped entry inhibition, cell reporter | Potency, µM (titrated, usually from 37.8 µM), usual class: inhibitors | AID 540276, 2011 | hit rate 1.8% among 300,000; calls by dose curve; tested in HEK293 cells
Shiga inhibitor – A qHTS for Small Molecule Inhibitors of Shiga Toxin. Vero cells, Shiga toxin protein synthesis inhibition reporter. inhibition, % at 38.7 µM. hit rate 9.2% among 290,000; in the data active means inhibition mostly above about 28%, no sharp cut-off; inactive means mostly below about 43%
Lassa entry inh – qHTS for Inhibitors of binding or entry into cells for Lassa Virus. Lassa virus pseudotype entry inhibition, cell reporter. Potency, µM (top dose mostly 37.9 µM), usual class: inhibitors. hit rate 1.2% among 300,000. AID 540256, 2011; calls by dose curve; tested in HEK293 cells; further: nearly all actives have a fitted effect of over 50% in size
Each line names hits and unclear results; the compound was inactive in the other large screens.

COc1ccc(N(C(=O)c2snc(C(N)=O)c2N)C(C(=O)NC2CCCC2)c2cc(OC)ccc2OC)cc1 (configuration not stated)	Lassa entry inh inconclusive
CC(/C=C/c1ccccc1F)=N\NC(=O)c1ccc(Cl)cc1	CHX counter 13.7
Cc1ccc(C(=O)OCC(=O)c2c[nH]c3ccccc23)cc1S(=O)(=O)N1CCOCC1	none (no result: CHX counter, Shiga inhibitor)
COc1cc(/C=N/NS(=O)(=O)c2ccc(C)c([N+](=O)[O-])c2)cc([N+](=O)[O-])c1O	none (no result: Shiga inhibitor)
Cc1ccc(C(=O)N(C)c2nnc(-c3ccncc3)s2)cc1	CHX counter 14.9, MARV entry inh inconclusive, Shiga inhibitor 58.4
CC1=CC(C)=Nc2ccccc2N1	CHX counter 45, Shiga inhibitor 62
O=C(Nc1ccc(Br)cc1)c1csc(-c2ccncc2)n1	MARV entry inh inconclusive
Cc1cccc(CC(C)NC(=O)c2oc3c(F)cccc3c2C)n1 (configuration not stated)	CHX counter 15, Shiga inhibitor 29
O=C(Nc1ccccc1C(=O)O)c1ccc(NC(=O)C2CCCCC2)cc1	none
Cc1ccc2nc(-c3cc(NC(=O)COc4ccc(C)c(C)c4)ccc3Cl)oc2c1	none (no result: CHX counter, Shiga inhibitor)
O=C(COc1ccc(Cl)cc1)Nc1ccc2c(c1)CCC2	none
COc1ccc(NS(=O)(=O)c2ccc(NS(=O)(=O)c3cccc(C(=O)O)c3)cc2)cc1	none (no result: Lassa entry inh)
Cc1ccc(C(C)C)cc1OCC(=O)N/N=C/c1ccc2c(c1)OCCO2	MARV entry inh inconclusive, Lassa entry inh 1.1µM
Cc1ccc(-c2noc(CSc3nc(N)cc(N)n3)n2)cc1	CHX counter 53, Shiga inhibitor 87
OC[C@@H]1[C@@H](O)[C@H](O)[C@H]2[C@@H](O)CCN21	none (no result: MARV entry inh, Lassa entry inh)
O=C(NCCOc1ccccc1F)c1cc(F)c(F)cc1Cl	CHX counter 36, MARV entry inh inconclusive, Shiga inhibitor 86, Lassa entry inh inconclusive
C=CCN=c1scc(-c2ccc(F)cc2)n1/N=C/c1ccccn1	CHX counter 19.3, MARV entry inh inconclusive, Shiga inhibitor 90.0, Lassa entry inh inconclusive
CN(CC(=O)N1CCCCCC1)S(=O)(=O)c1ccccc1	CHX counter 34, MARV entry inh inconclusive, Shiga inhibitor 69
CC(=O)N1CCN(c2ccc(NC(=O)c3ccco3)cc2Cl)CC1	CHX counter 17, Shiga inhibitor 43
Cc1ccc(C(=O)c2cn[nH]c2-c2cc(Cl)ccc2O)cc1	none
COc1ccc(N=N/C(=C\O)C(=O)c2ccco2)cc1	CHX counter 39.6, Shiga inhibitor 83.5, Lassa entry inh inconclusive
O=C(c1cc(-c2ccco2)on1)N1CCOCC1	CHX counter 27, MARV entry inh inconclusive, Shiga inhibitor 47
Cc1csc(Nc2ccc(Cl)cc2)n1	CHX counter 24, MARV entry inh inconclusive, Shiga inhibitor 73
CCC(C)NC(=O)Cn1c(=O)n(CCCCCC(=O)NCc2ccccc2Cl)c(=O)c2sccc21 (configuration not stated)	none (no result: CHX counter, Shiga inhibitor)
CN(C(=O)Cn1nnc(-c2ccccc2)n1)C1CCS(=O)(=O)C1 (configuration not stated)	none (no result: CHX counter, Shiga inhibitor)
Cc1cn2c(=O)cc(COC(=O)c3ccc(NC(=O)c4ccccc4C)cc3)nc2s1	none (no result: CHX counter, MARV entry inh, Shiga inhibitor)
O=C(Nc1ccc(Cl)cc1Cl)c1ccc(-c2ccccc2)cc1	none
Cc1ccc(C(=O)NC2CCCCC2)cc1S(=O)(=O)N1CCCC1	CHX counter 35, MARV entry inh inconclusive, Shiga inhibitor 40
Cc1cccc(S(=O)(=O)N2CN(Cc3ccco3)c3nc4ccccc4nc32)c1	none
Cc1cc(C(=O)Cn2nc(C(=O)O)c3ccccc3c2=O)c(C)n1CCc1ccc(F)cc1	CHX counter 20, MARV entry inh 5.6µM, Lassa entry inh inconclusive
C/C(N)=C(/C#N)C(=O)CSc1nc2ccc(C)cc2[nH]1	CHX counter 56.2, MARV entry inh inconclusive, Shiga inhibitor 86.0, Lassa entry inh inconclusive
Cc1ccc2[nH]c(C(=O)N3CCOCC3)cc2c1	CHX counter active, MARV entry inh inconclusive
CS(=O)(=O)N1CCc2cc(-c3csc(NC(=O)Cc4ccccc4)n3)ccc21	MARV entry inh 7.3µM, Lassa entry inh inconclusive
COCCc1nc2ccc(C(=O)N3CCCCC3COC)cc2o1 (configuration not stated)	none (no result: MARV entry inh, Lassa entry inh)
COCC(=O)N1CCC(Oc2ccc(C(=O)NCCCn3cccn3)cc2)CC1	none
O=[N+]([O-])c1ccc(-c2cnc[nH]2)cc1	CHX counter 26.2, Shiga inhibitor 52.7
O=C(O)CCC(=O)Nc1ccc(Oc2ncnc3cc(Cl)ccc23)nc1	none
Cc1ccc(OCC(=O)NC2CCSc3ccccc32)cc1 (configuration not stated)	none (no result: CHX counter, Shiga inhibitor)
COc1ccccc1CCNC(=O)C(=O)c1cn(CC(=O)N2CCOCC2)c2ccccc12	CHX counter 61.0, Shiga inhibitor 80.1
Cc1ccc(C(=O)N/N=C/c2nc3ccccc3n2C)cc1	Lassa entry inh inconclusive
COc1ccc(/C(C)=N/Nc2cccc(C(=O)O)c2)cc1OC	CHX counter 104, Shiga inhibitor 187, Lassa entry inh inconclusive
C[C@H](NC(=O)OCc1ccccc1)C(=O)OCN1C(=O)c2ccccc2C1=O	none (no result: CHX counter, Shiga inhibitor, Lassa entry inh)

Source: PubChem BioAssay (National Center for Advancing Translational Sciences (NCATS))
